Test results published in PubChem BioAssay (NCATS).
Results filed as inconclusive are left out. Active and inactive are the calls of the source. Unless noted, calls follow the shape of the dose curve; as a rule, active = well fitted curve in the direction sought with a large enough effect; inconclusive = small, poorly fitted or top-dose-only effect, or another doubt; inactive = no such curve, though single readings can be large; an effect the other way counts as inactive or inconclusive. Bridge positions count the residues as written; N and C are the ends. Square brackets hold non-standard residues; d marks the D form. Peptide text beside a SMILES is read from it. * marks the point of attachment. Ileψ(thiazoline)Cys = CC[C@H](C)[C@H](N)C1=N[C@H](C(=O)*)CS1; d(aIle) = CC[C@H](C)[C@@H](N)C(=O)O; dOrn = NCCC[C@@H](N)C(=O)O

Tests used:
[1] = AP1 Signaling Pathway (AID 357; active = well fitted curve in either direction with a large enough effect, not every such curve was filed as active;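 also: ME-180 reporter cells stimulated with EGF at its EC50 level; % is scaled to controls: 0 for no effect and ±100 for the full control effect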)
Procedure, shortened: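 Titration-series screen for positive or negative modulators of EC50 EGF-induced signaling in ME-180 cells carrying an AP-1-driven beta-lactamase reporter. After 5 hours at 37 degrees Celsius, CCF4 460nm/530nm emission ratio gave %Activity; AC50 values derived.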

[2] = NFAT Signaling Pathway (AID 444; active = well fitted curve in either direction with a large enough effect, not every such curve was filed as active;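 also: carbachol stimulus at about its EC50 of 1 µM final; % is scaled to controls: 0 for no effect and ±100 for the full control effect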); conditions: Jurkat NFAT-bla M1, carbachol, beta-lactamase ratio, 5 h; at 17.2 µM (top of the series) unless noted
Procedure, shortened: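 Read-out: CCF4 FRET ratio (460 nm/530 nm) after 1 h RT dye loading, used for %activity and AC50 from titration series. Cells: Jurkat NFAT-β-lactamase/M1 line, treated with compound plus 1 uM carbachol for 5 h, 37 °C.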

[3] = Stat Signaling Pathway (AID 446; active = well fitted curve in either direction with a large enough effect, not every such curve was filed as active;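 also: ME-180 cervical cancer cells given 40 pM IL-6 alongside compound; SIE-controlled beta-lactamase reporter measured as 460/530 nm FRET emission ratio; % is scaled to controls: 0 for no effect and ±100 for the full control effect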)
Procedure, shortened: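 Reporter line: ME-180 cervical carcinoma, SIE-beta-lactamase. Treatment: compound with 40 pM IL-6, 5 hrs, 37 C, in low-serum OPTI-MEM with 10 mM HEPES pH 7.3. Detection: 460/530 nm fluorescence.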

[4] = target: Glucocorticoid receptor (Homo sapiens) (UniProt P04150); experiment: GR-EFC Redistribution (AID 451; calls by dose curve; also: potency is read from the fitted curve at half-maximal effect); conditions: CHO-K1 GR-EFC translocation, beta-gal luminescence, 2 h
Procedure, shortened: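 Translocation of GR-ED fusion to nuclear EA restores b-gal, read by luminescence after 1 h room-temperature detection. Engineered CHO-K1 biosensor cells, 1,000/well, exposed 2 h at 37 C to titrations up to 46 uM final.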

[5] = target: Mitogen-activated protein kinase 10 (Mus musculus) (UniProt Q61831); experiment: JNK3 AlphaScreen Assay (AID 530; active = well fitted curve in either direction with a large enough effect, not every such curve was filed as active;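 also: kinase came from lysate of stimulated human HepG2 cells; signal reports phosphorylation of biotinylated GST-cJun 1-79 at Ser73 with 10 µM ATP; % is scaled to controls: 0 for no effect and ±100 for the full control effect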)
Procedure, shortened: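 Room-temperature AlphaScreen kinase assay; pre-activated HepG2 lysate as JNK3 source, biotin-GST-cJun(1-79) substrate, 10 uM ATP, compound 15 min preincubation.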

[6] = target: 3',5'-cyclic-AMP phosphodiesterase 4B (Homo sapiens) (UniProt Q07343); experiment: qHTS Assay for Inhibitors of PDE-IV (AID 607; active = well fitted activation curve with a large enough effect in the main read-out, with a control signal flat, not every such curve was filed as active; also: % of control where 0% means no effect)
Procedure, shortened: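 Cell-based read-out of cAMP via a modified cyclic nucleotide-gated channel and membrane potential dye (535/590 nm) in HEK293 cells expressing PDE4 endogenously. Compounds tested up to 22.9 uM final; 100 uM RO 20-1724 reference.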

[7] = qHTS Assay for Lipid Storage Modulators (AID 1519; calls by dose curve); conditions: Drosophila S3 cells, BODIPY lipid droplet/cell ratio, laser cytometry, cells loaded with oleic acid; for activity change, negative = inhibition: at 25.7 µM (top of the series)
Procedure, shortened: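 Cells seeded at 5,000 per well were treated with compounds over a concentration series and loaded with oleic acid (400 uM, as added). Lipid droplet fluorescence (488 nm excitation, 500-530 nm channel) was read by laser-scanning cytometry and normalized to 20 uM Triacsin C.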

[8] = target: Ubiquitin carboxyl-terminal hydrolase 1 (Homo sapiens) (UniProt O94782); experiment: Inhibitors of USP1/UAF1: Pilot qHTS (AID 504865);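 also: rhodamine fluorescence freed from ubiquitin-rhodamine substrate followed over time; top concentration of the series differs between compounds; % is scaled to controls: 0 for no effect and ±100 for the full control effect; nearly all actives have a fitted effect of over 35% in size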
Procedure, shortened: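 1nM USP1/UAF1 + cpd, 15 min RT; start w/ Ub-Rho 150nM final; kinetic FL 480/540 nm, 6 reads q60 s. Buffer 50mM HEPES pH 7.8, 0.5mM EDTA, 1mM TCEP, 0.01% Tween-20, 0.1 mg/ml BSA.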

[9] = target: Glucocorticoid receptor (Homo sapiens) (UniProt P04150); experiment: GR-GFP Redistribution (AID 450;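 active = compounds whose dose series gives a full or clear partial fitted curve of increased nuclear translocation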; also: potency is read from the fitted curve at half-maximal effect); conditions: U2OS GR-GFP nuclear translocation, laser cytometry, 2 h
[10] = target: Luciferin 4-monooxygenase (Photinus pyralis) (UniProt P08659); experiment: Biochemical firefly luciferase enzyme assay for NPC (AID 624030);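 also: purified P. pyralis luciferase at 10 nM with luciferin and ATP substrate; 0% = DMSO and -100% = full luciferase inhibition by PTC124 control; nearly all actives have a fitted effect of over 70% in size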
Procedure, shortened: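 Direct inhibition of firefly luciferase enzyme (10 nM final, 50 mM Tris Acetate) assessed by luminescence within 5 minutes. Percent activity scaled between DMSO and PTC124 positive control, with concentration-effect curves classified by fit quality and response.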

[11] = S16 Schwann cell viability assay (CellTiter-Glo assay) (AID 624031);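 also: cellular ATP luminescence as a viability measure; plate controls were DMSO-treated cells for no effect and cell-free wells for full effect; nearly all actives have a fitted effect of over 70% in size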
Procedure, shortened: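 Untransfected S16 rat Schwann cells; compound 24 h, 37 °C/5% CO2; CellTiter-Glo ATP luminescence. % activity vs no-cell wells and DMSO controls (0%); concentration-effect curves classed by r2, response magnitude, activity.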

[12] = qHTS profiling for inhibitors of Plasmodium falciparum proliferation (AID 504749);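 also: 0% = DMSO vehicle and full inhibition = artemisinin control; nearly all actives have a fitted effect of over 60% in size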; conditions: P. falciparum in erythrocytes, SYBR Green DNA, 72 h, at 12.8 µM (top of the series)
Procedure, shortened: (§1)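 Three-day growth assay of blood-stage parasites in erythrocytes (0.3% parasitemia, 2.5% hematocrit) at 37 C, 5% CO2, quantified by SYBR Green DNA staining after overnight detergent lysis.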

[13] = test system: C2A; experiment: as above; conditions: P. falciparum in erythrocytes, SYBR Green DNA, 72 h; series mostly up to 12.8 µM
Procedure, shortened: as §1

[14] = test system: CP191; experiment: as above; conditions: P. falciparum in erythrocytes, SYBR Green DNA, 72 h; series mostly up to 12.8 µM
Procedure, shortened: as §1

[15] = test system: CP247; experiment: as above; conditions: P. falciparum in erythrocytes, SYBR Green DNA, 72 h; series mostly up to 12.8 µM
Procedure, shortened: as §1

[16] = test system: CP250; experiment: as above; conditions: P. falciparum in erythrocytes, SYBR Green DNA, 72 h; series mostly up to 12.8 µM
Procedure, shortened: as §1

[17] = test system: CP256; experiment: as above; conditions: P. falciparum in erythrocytes, SYBR Green DNA, 72 h; series mostly up to 12.8 µM
Procedure, shortened: as §1

[18] = test system: FAB9; experiment: as above; conditions: P. falciparum in erythrocytes, SYBR Green DNA, 72 h; series mostly up to 12.8 µM
Procedure, shortened: as §1

[19] = test system: JCK; experiment: as above; conditions: P. falciparum in erythrocytes, SYBR Green DNA, 72 h; series mostly up to 12.8 µM
Procedure, shortened: as §1

[20] = test system: PC49; experiment: as above; conditions: P. falciparum in erythrocytes, SYBR Green DNA, 72 h; series mostly up to 12.8 µM
Procedure, shortened: as §1

[21] = measured here: cell count channel max response
[22] = measured here: lipid channel max response

Glucocorticoid receptor (Homo sapiens), sequence (P04150 whole entry, looked up, the tested form may be a part): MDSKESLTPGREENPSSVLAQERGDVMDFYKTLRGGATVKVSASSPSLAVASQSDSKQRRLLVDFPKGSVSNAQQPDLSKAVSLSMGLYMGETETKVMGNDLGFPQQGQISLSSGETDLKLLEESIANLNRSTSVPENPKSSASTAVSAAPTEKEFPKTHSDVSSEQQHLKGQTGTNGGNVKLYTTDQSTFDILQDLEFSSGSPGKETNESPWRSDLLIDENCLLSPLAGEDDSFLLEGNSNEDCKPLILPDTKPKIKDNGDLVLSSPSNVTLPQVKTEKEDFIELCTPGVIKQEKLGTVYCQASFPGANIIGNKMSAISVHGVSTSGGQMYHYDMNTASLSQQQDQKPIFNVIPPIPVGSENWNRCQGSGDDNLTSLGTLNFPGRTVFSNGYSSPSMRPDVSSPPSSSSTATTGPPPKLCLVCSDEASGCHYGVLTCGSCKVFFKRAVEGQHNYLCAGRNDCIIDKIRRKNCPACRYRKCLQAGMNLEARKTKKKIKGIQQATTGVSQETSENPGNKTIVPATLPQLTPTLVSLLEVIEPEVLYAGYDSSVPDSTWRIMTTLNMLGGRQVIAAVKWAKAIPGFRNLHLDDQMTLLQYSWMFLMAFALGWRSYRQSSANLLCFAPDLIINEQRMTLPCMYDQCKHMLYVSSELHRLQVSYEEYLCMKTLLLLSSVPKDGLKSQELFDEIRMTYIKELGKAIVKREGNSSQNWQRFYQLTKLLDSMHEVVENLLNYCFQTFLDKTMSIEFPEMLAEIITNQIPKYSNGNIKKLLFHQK
Luciferin 4-monooxygenase (Photinus pyralis), sequence (P08659 whole entry, looked up): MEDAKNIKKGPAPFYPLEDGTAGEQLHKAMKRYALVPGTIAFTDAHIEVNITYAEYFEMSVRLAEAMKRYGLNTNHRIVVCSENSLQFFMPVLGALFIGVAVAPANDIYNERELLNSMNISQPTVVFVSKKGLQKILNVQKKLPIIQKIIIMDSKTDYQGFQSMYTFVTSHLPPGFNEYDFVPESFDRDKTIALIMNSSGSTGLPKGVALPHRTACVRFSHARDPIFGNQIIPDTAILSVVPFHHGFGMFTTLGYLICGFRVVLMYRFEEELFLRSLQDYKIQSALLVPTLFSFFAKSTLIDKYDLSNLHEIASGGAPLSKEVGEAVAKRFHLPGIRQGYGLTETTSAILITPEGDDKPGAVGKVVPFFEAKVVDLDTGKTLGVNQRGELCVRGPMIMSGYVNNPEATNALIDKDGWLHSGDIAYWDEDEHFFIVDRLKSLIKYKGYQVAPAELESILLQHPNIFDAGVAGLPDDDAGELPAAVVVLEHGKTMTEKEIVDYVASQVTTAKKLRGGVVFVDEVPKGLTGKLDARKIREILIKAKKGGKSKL
3',5'-cyclic-AMP phosphodiesterase 4B (Homo sapiens), sequence (Q07343 whole entry, looked up): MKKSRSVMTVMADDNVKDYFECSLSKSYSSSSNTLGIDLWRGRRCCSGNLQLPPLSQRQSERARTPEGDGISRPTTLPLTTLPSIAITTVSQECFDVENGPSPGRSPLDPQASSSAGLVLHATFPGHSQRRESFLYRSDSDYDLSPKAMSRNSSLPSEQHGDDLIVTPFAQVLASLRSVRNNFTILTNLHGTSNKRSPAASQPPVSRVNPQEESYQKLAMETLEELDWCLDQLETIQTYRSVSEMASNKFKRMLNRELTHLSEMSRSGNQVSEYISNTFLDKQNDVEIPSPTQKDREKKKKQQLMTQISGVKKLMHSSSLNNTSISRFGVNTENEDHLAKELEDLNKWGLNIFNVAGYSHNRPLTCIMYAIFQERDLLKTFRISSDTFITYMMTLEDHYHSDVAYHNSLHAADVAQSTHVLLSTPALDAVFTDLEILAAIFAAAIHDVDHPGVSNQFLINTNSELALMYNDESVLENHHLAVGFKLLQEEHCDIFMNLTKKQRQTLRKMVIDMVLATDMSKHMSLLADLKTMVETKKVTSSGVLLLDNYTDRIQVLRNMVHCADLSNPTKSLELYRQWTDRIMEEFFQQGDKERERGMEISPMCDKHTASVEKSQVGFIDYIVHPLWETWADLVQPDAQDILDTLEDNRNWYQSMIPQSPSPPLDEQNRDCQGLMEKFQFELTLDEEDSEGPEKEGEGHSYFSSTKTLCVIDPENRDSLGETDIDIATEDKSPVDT
Ubiquitin carboxyl-terminal hydrolase 1 (Homo sapiens), sequence (O94782 whole entry, looked up): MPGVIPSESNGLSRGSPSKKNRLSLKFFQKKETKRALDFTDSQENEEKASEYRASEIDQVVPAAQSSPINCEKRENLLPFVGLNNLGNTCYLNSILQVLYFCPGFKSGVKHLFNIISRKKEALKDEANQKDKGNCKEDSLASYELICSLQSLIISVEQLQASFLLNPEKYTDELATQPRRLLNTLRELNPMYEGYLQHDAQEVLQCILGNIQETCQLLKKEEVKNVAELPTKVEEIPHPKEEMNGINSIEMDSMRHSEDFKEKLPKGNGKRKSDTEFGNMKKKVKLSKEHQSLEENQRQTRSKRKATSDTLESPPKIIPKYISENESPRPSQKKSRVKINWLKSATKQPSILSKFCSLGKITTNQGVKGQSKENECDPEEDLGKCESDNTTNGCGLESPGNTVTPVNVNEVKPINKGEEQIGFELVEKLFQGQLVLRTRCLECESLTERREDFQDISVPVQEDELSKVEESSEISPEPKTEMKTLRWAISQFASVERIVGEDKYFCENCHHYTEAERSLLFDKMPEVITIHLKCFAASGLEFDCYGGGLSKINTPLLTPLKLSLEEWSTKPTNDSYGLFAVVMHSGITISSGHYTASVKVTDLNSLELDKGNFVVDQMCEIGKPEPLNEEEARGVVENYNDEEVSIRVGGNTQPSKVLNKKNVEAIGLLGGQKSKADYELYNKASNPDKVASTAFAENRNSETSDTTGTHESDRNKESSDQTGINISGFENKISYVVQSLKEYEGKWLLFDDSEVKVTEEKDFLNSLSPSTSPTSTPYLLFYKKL

CC[C@H](CC[C@H](C)[C@@H]1CC[C@@H]2[C@H]3CC=C4C[C@@H](O)CC[C@]4(C)[C@H]3CC[C@]21C)C(C)C
-14.7%: max response [7, 22]
-14.8%: max response [7, 21]
inactive: outcome [1] | activity change, negative = inhibition [2] -3.85% | outcome [3] | Potency [4] > 20.6 µM | Potency [5] | outcome [6] | activity change, negative = inhibition [7] 2.08% | Potency [8]

NCc1ccccc1CC(=O)N[C@@H]1C(=O)N2C(C(=O)O)=C(CSc3nnnn3CC(=O)O)CS[C@@H]12
-14.4%: max response [7, 21]
inactive: outcome [1] | outcome [3] | Potency [9] > 20.6 µM | Potency [4] > 20.6 µM | Potency [5] | outcome [6] | activity change, negative = inhibition [7] -0.0833% | Potency [10] | outcome [11] | activity, negative = inhibition ([12]; parasite line A) 1.91% | activity, negative = inhibition ([12]; parasite line B) -4.65% | Potency [13] | Potency [14] | Potency [15] | Potency [16] | Potency [17] | Potency [18] | Potency [19] | Potency [20]
-13.9%: max response [7, 22]

CCC(=O)OCC(=O)[C@@]1(OC(=O)CC)[C@H](C)C[C@@H]2[C@@H]3[C@H]([C@@H](O)C[C@@]21C)[C@]1(C)C=CC(=O)C=C1C[C@@H]3Cl
-9.62%: max response [7, 21]
inactive: outcome [1] | activity change, negative = inhibition [2] 14% | Potency [5] | outcome [6] | activity change, negative = inhibition [7] -4.84% | Potency [10] | outcome [11] | Potency [13]
-12.3%: max response [7, 22]
active: Potency [9] 0.00423 µM

C[C@H](CCC(=O)O)[C@H]1CC[C@@H]2[C@H]3[C@@H](CC[C@@]21C)[C@]1(C)CC[C@H](O)C[C@@H]1C[C@@H]3O
inactive: outcome [1] | activity change, negative = inhibition [2] -6.74% | outcome [3] | Potency [5] | outcome [6] | activity change, negative = inhibition [7] 0.999% | Potency [8]
-4.97%: max response [7, 22]
-6.52%: max response [7, 21]

CC[C@H](C)[C@H](N)C1=N[C@H](C(=O)N[C@@H](CC(C)C)C(=O)N[C@@H](CCC(=O)O)C(=O)N[C@@H](C(=O)N[C@H]2CCCCNC(=O)[C@@H](CC(N)=O)NC(=O)[C@@H](CC(=O)O)NC(=O)[C@@H](Cc3cnc[nH]3)NC(=O)[C@@H](Cc3ccccc3)NC(=O)[C@@H]([C@@H](C)CC)NC(=O)[C@@H](CCCN)NC2=O)[C@@H](C)CC)CS1 ({Ileψ(thiazoline)Cys}-LE[d(aIle)]K[dOrn][d(aIle)][dF][dH][dD][dN]; lactam 4-C)
-6.25%: max response [7, 21]
-6.65%: max response [7, 22]
inactive: outcome [1] | activity change, negative = inhibition [2] 1.53% | outcome [3] | Potency [5] | outcome [6] | activity change, negative = inhibition [7] -0.807% | Potency [8] | Potency [10] | outcome [11] | activity, negative = inhibition ([12]; parasite line A) 0.552% | activity, negative = inhibition ([12]; parasite line B) 7.07% | Potency [13] | Potency [14] | Potency [15] | Potency [16] | Potency [17] | Potency [18] | Potency [19] | Potency [20]

CC1(C)S[C@@H]2[C@H](NC(=O)COc3ccccc3)C(=O)N2[C@H]1C(=O)O (tested in a mixture with another compound)
-7.74%: max response [7, 22]
-7.85%: max response [7, 21]
inactive: outcome [1] | activity change, negative = inhibition [2] -7.06% | outcome [3] | Potency [4] > 20.6 µM | Potency [5] | outcome [6] | activity change, negative = inhibition [7] 1.44% | Potency [8]
